Source: PubChem BioAssay
TMEM16A inh: blocks the mouse calcium-activated chloride channel TMEM16A. Q8BHY3. HEK293 TMEM16A/YFP iodide influx fluorescence, ionomycin. normalized B-score (activity score, 25-100; higher = stronger inhibition) at 10 µM. hit rate 1.2% among 310,000. AID 588511;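 active means ratio plate-corrected score three or more library SD toward inhibition, starting fluorescence score within five deviations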;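 further: score derived from kinetic fluorescence span divided by baseline fluorescence per well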
Target sequence (Q8BHY3 whole entry, looked up): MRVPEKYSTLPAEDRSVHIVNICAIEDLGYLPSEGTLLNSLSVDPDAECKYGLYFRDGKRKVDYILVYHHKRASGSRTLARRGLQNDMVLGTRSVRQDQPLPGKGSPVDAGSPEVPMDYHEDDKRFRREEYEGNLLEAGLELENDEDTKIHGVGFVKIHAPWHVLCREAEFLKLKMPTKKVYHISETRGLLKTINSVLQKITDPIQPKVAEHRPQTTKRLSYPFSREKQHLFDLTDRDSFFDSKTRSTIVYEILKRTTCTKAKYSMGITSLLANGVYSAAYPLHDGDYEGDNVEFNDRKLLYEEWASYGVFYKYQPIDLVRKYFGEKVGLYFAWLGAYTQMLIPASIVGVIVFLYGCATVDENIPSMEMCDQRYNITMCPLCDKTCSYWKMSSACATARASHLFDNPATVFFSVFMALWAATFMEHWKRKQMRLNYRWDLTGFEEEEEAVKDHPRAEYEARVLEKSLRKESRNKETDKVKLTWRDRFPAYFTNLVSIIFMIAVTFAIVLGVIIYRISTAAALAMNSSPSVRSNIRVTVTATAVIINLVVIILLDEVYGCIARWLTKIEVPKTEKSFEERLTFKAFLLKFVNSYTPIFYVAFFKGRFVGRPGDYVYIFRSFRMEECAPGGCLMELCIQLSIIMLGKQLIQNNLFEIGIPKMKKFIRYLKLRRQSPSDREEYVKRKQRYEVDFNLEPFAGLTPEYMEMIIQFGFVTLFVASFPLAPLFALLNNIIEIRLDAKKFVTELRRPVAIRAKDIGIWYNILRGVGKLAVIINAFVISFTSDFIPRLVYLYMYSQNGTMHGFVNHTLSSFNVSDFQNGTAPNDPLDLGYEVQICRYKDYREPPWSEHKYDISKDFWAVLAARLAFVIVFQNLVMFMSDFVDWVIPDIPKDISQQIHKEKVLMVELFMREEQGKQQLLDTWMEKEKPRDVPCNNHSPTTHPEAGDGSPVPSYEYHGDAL
CRFR2-BP antag: antagonists of CRF-binding protein/CRF-R2 receptor complex. HEK293 CRF-R2/CRF-BP, CRF-induced calcium fluorescence. inhibition, % at 11.8 µM. hit rate 0.59% among 350,000;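 active means inhibition of the ligand-induced calcium signal above about 50% at the single tested concentration, limit read from the data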
RTF Ca sens inh: cardiac RTF calcium desensitization | P19429+P45379 | AID 493244 | IANBD-labeled cardiac RTF, Ca2+ fluorescence | hit rate 0.12% among 340,000 | inhibition, % at 7.15 µM;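 active means inhibition above the mean inhibition of all tested compounds plus 3 SD, cut at about 17% in these data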;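 further: assay run at fixed EC70 calcium of 1.6 mM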
ANO1 activ: activates or potentiates the mouse TMEM16A chloride channel; AID 623877; Q8BHY3; B-score at 10 µM; hit rate 0.3% among 340,000; HEK293 TMEM16A/YFP-H148Q/I152L, iodide quench fluorescence; stronger effect = lower value;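 active means fluorescence-ratio B-score plate-corrected deviation score at least 3 library SD below zero, with starting fluorescence score within 5 deviations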;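 further: channel opened by trigger with iodide after compound preincubation; score built on the fluorescence ratio of max minus min over baseline; more negative score means more quench and so TMEM16A activation or potentiation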
CRFR2-BP ag: CRF-BP/CRF-R2 complex agonism; HEK293 CRF-R2/CRF-BP, calcium dye fluorescence (FLIPR); percent of saturating CRF peptide response; activation, % at 13.2 µM; hit rate 0.46% among 350,000;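 active means activation of at least 50%, plus an integration ratio under a set limit after plate pattern correction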;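 further: plate controls were neutral control wells without compound for no effect and CRF at EC100 for full effect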
RTF Ca sens act: increases calcium sensitivity of human cardiac regulated thin filaments; hit rate 0.24% among 340,000; activation, % at 7.2 µM; IANBD-labeled TnC RTF fluorescence at EC20 calcium; 0% EC20 calcium, 100% full calcium; P19429+P45379;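 active means activation above the mean over all tested compounds plus 3 SD, cut at about 30% in these data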;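 further: rise in fluorescence read as greater calcium sensitivity of cardiac thin filaments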
The depositor's hits bear a star; i = inactive; nt = no result shown; + = active, no number. Rows were chosen to be rich in hits. Some 2.4% of all compounds tested hit in one or more screens of this group.

SMILES	TMEM16A inh	CRFR2-BP antag	RTF Ca sens inh	ANO1 activ	CRFR2-BP ag	RTF Ca sens act
COc1ccc(Cn2c(-c3ccco3)nc3c(c(=O)c4ccccc4n3C)c2=O)cc1	i	72.0*	0.4	i	-3.7	6.8
COc1cccc(-c2ccc(=O)n(CC(=O)Nc3ccc(S(=O)(=O)NCC(C)C)cc3)n2)c1	i	nt	nt	nt	nt	nt
COc1cccc2cc(-c3nnc(-c4ccccc4)o3)c(=O)oc12	i	90.1*	-3.1	i	-1.7	-1.0
Cc1ccc2c(c1)sc(C)[n+]2CCCS(=O)(=O)[O-]	i	0.0	-5.8	i	0.5	3.0
CC(C)CC(C(=O)Nn1cnnc1)N1C(=O)c2ccccc2C1=O (stereo not drawn)	i	58.9*	11.1	i	0.1	-3.1
CC(=O)c1ccc(OC(=O)CCc2nc3ccccc3s2)cc1	i	-13.3	nt	i	0.5	nt
CCOc1ccc(NC(=O)/C(C#N)=C/c2ccc(N3CCCC3)c(C)c2)cc1	i	-134.8	-50.6	i	119.3*	67.1*
COc1cccc(C(=O)CC(C#N)c2ccc(F)cc2)c1 (stereo not drawn)	i	19.2	1.2	i	0.7	-1.2
CC(C)(CO)NC(=O)C(Cc1ccccc1)N1C(=O)c2ccccc2C1=O (stereo not drawn)	i	1.3	-3.8	i	-1.6	3.1
CN1/C(=C\C=C(/C#N)C(=O)Nc2ccccc2F)C(C)(C)c2ccccc21	i	-192.5	-31.4	i	257.3*	39.0*
C=C(C)Cn1c(C)cc(C)c(S(=O)(=O)c2cccc(C)c2)c1=O	100*	39.2	7.4	i	-1.5	2.5
CC(=O)c1ccc(NC(=O)CN2CCC(C(=O)c3ccc(F)cc3)CC2)cc1	i	17.5	1.6	i	0.0	2.3
CC1=C(C)/C(=N\OS(=O)(=O)c2ccc(C)cc2)C=CC1=O	25*	-166.6	10.2	-4.76*	64.1*	-2.6
CC1C(=O)N(c2ccc(S(=O)(=O)N(C)C)cc2)C1(/C=C/c1ccccc1)C(=O)NC1CCCC1 (stereo not drawn)	i	1.2	-10.2	i	-1.0	-21.9
C#CCOCCOCCOCCNc1nc(N2CCN(C(=O)CCCCCCCCCCNC(=O)[C@H](CO)n3cc(CCCSC)nn3)CC2)nc(N2CCN(C(=O)CCCCCCCCCCNC(=O)[C@H](CCCN=C(N)N)n3cc(C[C@@H](C)CC)nn3)CC2)n1	25*	11.6	0.9	-32*	-0.7	-0.3
COc1ccccc1CC(=O)N1CCN(c2cccc(C(F)(F)F)c2)CC1	i	-7.9	-1.2	i	-0.2	5.3
N#CC(C#N)=C1C=CC=CN1/C(=C\c1ccco1)C(=O)c1ccc(Cl)cc1	i	-88.0	-19.7	i	60.6*	1.3
CC(=O)Nc1ccc(NC2=C(Cl)C(=O)c3ccccc3C2=O)cc1	nt	+	nt	nt	-2.8	nt
COc1ccc(NC(=O)C2CC(=O)N(CCc3ccc(F)cc3)C2)c(OC)c1 (stereo not drawn)	i	-9.3	-2.6	i	0.8	-7.3
COc1ccc(C(=O)NNC(=S)Nc2ccccc2)cc1	i	10.3	6.1	i	-0.7	2.3
O=C1Nc2ccc(Br)cc2C1=Nc1ccc(-c2nnc3n2CCCCC3)cc1	i	nt	nt	nt	nt	nt
CCOc1cc(/C=N\NC(=O)C2C(=O)NCC2c2ccccc2)ccc1OC (stereo not drawn)	i	-74.4	2.2	i	56.1*	-7.4
Fc1cccc(NC(=S)NCCc2ccccc2)c1	i	15.6	-4.3	i	-0.1	-6.3
CCOC(=O)Cc1nn(CC)c(=O)c2ccccc12	i	-13.5	-9.2	i	2.5	-2.4
COc1cc(SC)ccc1C(=O)NCCOc1ccc(C)c(C)c1	i	2.6	2.0	i	-0.7	-3.9
SMILES	TMEM16A inh	CRFR2-BP antag	RTF Ca sens inh	ANO1 activ	CRFR2-BP ag	RTF Ca sens act
C=CCSC1=N/C(=C\c2ccc3c(c2)OCO3)C(=O)S1	i	-1.6	-0.6	i	1.0	6.7
CCOC(=O)c1c(NC(=O)CSc2nnnn2-c2ccc(OC)cc2)sc(C)c1C	25*	0.0	-4.7	i	0.6	-0.3
CC1(C)CC(=O)C2=C(C1)OC(N)=C(C#N)C21CCN(Cc2ccccc2)CC1	i	1.1	-23.7	i	2.2	31.7*
Cc1ccc(S(=O)(=O)N(CC(=O)Nc2ccccc2C(=O)O)c2ccc(Cl)cc2)cc1	i	50.6*	-6.4	i	-0.2	6.0
Cc1ccc(S(=O)(=O)c2cc3c(=O)n4ccccc4nc3n(Cc3ccco3)c2=N)cc1C	i	7.1	nt	nt	78.6*	nt
C/C(=N\NC(=S)NCc1ccccc1)c1ccccc1	i	6.3	6.1	i	-2.8	-3.1
COc1ccccc1N=Cc1c(C)c(C#N)c2[nH]c3ccccc3n2c1=O	i	-30.4	-13.0	i	27.4	62.1*
COc1ccc2c(c1OC)C(=O)N1N=C(c3ccc(O)cc3)CC21 (stereo not drawn)	i	5.0	-4.4	i	0.3	4.0
Fc1ccc(CNn2cnnc2SCc2ccc(F)cc2)cc1	i	-16.6	-1.9	i	0.5	1.3
Cc1cccc(NC(=O)c2ccccc2O)c1C	25*	30.6	-10.8	i	20.6	-4.8
Cc1nc2sccn2c(=O)c1S(=O)(=O)Nc1cccc(Cl)c1C	i	-25.5	2.4	i	57.3*	-4.7
Cc1cccc(C)c1N1CCN(C(=O)c2ccc3c(c2)OCO3)CC1	i	61.1*	1.2	i	-0.1	-2.8
Cn1c(=O)c2c(ncn2CC(=O)OCC(=O)c2ccc(F)c(F)c2)n(C)c1=O	i	4.0	-1.6	i	-1.4	-2.8
O=C(CSc1nc2ncc(Cl)cc2[nH]1)Nc1ccccc1-c1ccccc1	100*	-23.7	0.4	i	0.0	-4.4
O=C1C[C@@H]2c3c(cccc3CN1Cc1ccc(F)cc1)C[C@@H](O)[C@H]2O	nt	-2.7	-2.7	i	-1.0	-9.2
O=C(Oc1ccccc1Cl)c1ccc2c(=O)n3c(nc2c1)CCC3	i	-8.8	-13.0	i	0.4	-2.6
CCOC(=O)c1ccccc1NC(=O)CSc1ccc(-c2ccccn2)nn1	i	-7.2	2.0	i	0.7	4.0
COc1ccc(CN2Cc3cccc4c3[C@@H](CC2=O)[C@H](O)[C@H](O)C4)cc1	nt	1.2	-6.8	-9.24*	-0.4	14.6
Cc1csc2c(N3CCN(C(=O)NC(C)(C)C)CC3)ncnc12	i	0.2	-11.6	i	-0.5	9.6
